High-throughput results deposited in PubChem by National Center for Advancing Translational Sciences (NCATS).
Only some compounds are listed: those with a hit (about 7.5% of all), similar ones and a draw of the others.
FMDV antiviral = foot and mouth disease virus antiviral activity | FMDV antiviral cell-based qHTS | Potency, µM (titrated, usually from 57.9 µM), inactives show top-dose activity change, negative = inhibition, most hits filed as inhibitors | 1.2% of 410,000 active; calls by dose curve; tested in HEK293T cells; note: read-out not given here; potency is the fitted concentration of half-maximal effect; nearly all actives have a fitted effect of over 45% in size
HCV inhibitor = HCV inhibition | Huh7.5.1 HCVcc-Cre infection, luciferase reporter, 44 h | Potency, µM (series often up to 41.8 µM), without a hit: top-dose activity change, negative = inhibition, hits mostly inhibitors | 3.4% of 340,000 active | AID 651820; note: potency is the fitted concentration of half-maximal effect
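Cells (1,000/well) were plated 4 h before compound, then infected with HCVcc-Cre virus (~0.5 moi). After 44 h further culture, infection was read as luciferase luminescence following a 15 min substrate incubation at room temperature.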
Vaccinia Venus = inhibitors of vaccinia virus (Venus reporter); Vaccinia virus Venus reporter expression, fluorescence; Potency, µM (series often up to 36.5 µM), inactives show at the top dose activity change, negative = inhibition, usual class: inhibitors; 0.46% of 330,000 active; AID 720580; calls by dose curve; tested in A549 cells; note: potency is the fitted concentration of half-maximal effect; nearly all actives have a fitted effect of over 30% in size
FBPA Giardia inh = blocks Giardia fructose-bisphosphate aldolase activity; 0.71% of 290,000 active; purified Giardia FBPA; Potency, µM (titrated, usually from 59.6 µM), for the others: at the highest dose activity, negative = inhibition, actives largely listed as inhibitors; A8B2U2; AID 2451; note: potency is the fitted concentration of half-maximal effect; nearly all actives have a fitted effect of over 55% in size
Target sequence (A8B2U2 whole entry, looked up): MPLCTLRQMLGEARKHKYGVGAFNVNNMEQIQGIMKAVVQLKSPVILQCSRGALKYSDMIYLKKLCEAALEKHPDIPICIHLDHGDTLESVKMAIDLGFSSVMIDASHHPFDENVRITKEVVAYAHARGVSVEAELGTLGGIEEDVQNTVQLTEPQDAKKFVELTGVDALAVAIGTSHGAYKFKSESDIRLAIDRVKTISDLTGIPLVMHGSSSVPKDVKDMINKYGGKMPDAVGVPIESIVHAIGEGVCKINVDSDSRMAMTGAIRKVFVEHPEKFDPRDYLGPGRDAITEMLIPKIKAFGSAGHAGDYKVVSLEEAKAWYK
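40 nM FBPA preincubated 10 min at RT with compound (up to 57.5 uM final), then substrate plus GAPDH/TPI/NAD/arsenate coupling and diaphorase/resazurin added. Fluorescence read after 20 min at RT, 525/598 nm.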
HCMV inh = blocks human cytomegalovirus replication | HFF cells, HCMV-luciferase reporter, 72 h; hits give low values | activity change, negative = inhibition, % at 57.5 µM | 4.5% of 410,000 active | AID 1259415; in the data active = activity change below about -60%; inconclusive = no clear call, values can overlap the other calls; inactive = above about -39%
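Two compound doses tested in HFFs infected with HCMV-luciferase, MOI 1 PFU/cell, 72 h at 37C. Lysate luminescence read with OneGlo; data normalized against buffer-only and 10uM Salinomycin inhibitor controls.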
VACV mCherry inh = vaccinia inhibition (mCherry reporter); Vaccinia virus mCherry reporter infection, fluorescence; Potency, µM (titrated, usually from 36.5 µM), for inactives: top-dose activity change, negative = inhibition, hits mostly inhibitors; 0.63% of 310,000 active; AID 720579; calls by dose curve; tested in A549 cells; note: potency is the fitted concentration of half-maximal effect; nearly all actives have a fitted effect of over 35% in size
An asterisk follows results filed as active; [ ] = another dose, or the depositor's remark. Unless noted, calls come from the whole dose curve; as a rule, active = well fitted curve in the direction sought with a large enough effect; inconclusive = small, poorly fitted or top-dose-only effect, or another doubt; inactive = no such curve, though single readings can be large; an effect the other way counts as inactive or inconclusive. % is set by controls: 0 for no effect and ±100 for the full control effect.

CCOc1ccc(NC(=O)CN(C)C(=O)c2c(C)nn(Cc3ccccc3Cl)c2C)cc1OCC was read as FMDV antiviral -10%, HCV inhibitor -26% and HCMV inh -16.
For COc1ccc2c(=O)c(OC)c(-c3ccccc3)oc2c1 the results were FMDV antiviral 11%, Vaccinia Venus 0%, FBPA Giardia inh 12% and VACV mCherry inh inactive.
CC(C)c1ccc2c(c1)CC[C@@H]1[C@@](C)(CN)CCC[C@]21C was read as FBPA Giardia inh 6%.
`Nc1nc(Cl)nc2c1ncn2C1OC(CO)C(O)C1F` (stereo not drawn) gave FMDV antiviral 6% and FBPA Giardia inh 7%.
For CCOC(=O)c1c(C)n(C)c2ccc(O)c(CN(C)C)c12 the results were FMDV antiviral -38%, HCV inhibitor -19%, Vaccinia Venus -28%, FBPA Giardia inh -19% and HCMV inh inconclusive.
Screening CN1/C(=C\C(=O)COC(=O)c2ccc(O)c(O)c2)C(C)(C)c2ccccc21 returned FMDV antiviral 0%, HCV inhibitor inconclusive, Vaccinia Venus 60%, FBPA Giardia inh -14%, HCMV inh -79* and VACV mCherry inh inconclusive.
For CCCCOc1ccc(C(=O)NCCS(=O)(=O)N2CCN(c3ccccc3OC)CC2)cc1 the results were FMDV antiviral 14µM*, Vaccinia Venus -25%, HCMV inh -26 and VACV mCherry inh -25%.
For Cc1c(C2Nc3ccccc3C2C)[nH]c2ccccc12 (stereo not drawn) the results were HCMV inh -85*.
COc1ccccc1NC(=O)CSc1oc(-c2ccc(F)cc2)nc1S(=O)(=O)c1ccc(Br)cc1 was read as FMDV antiviral -11%, Vaccinia Venus inconclusive, HCMV inh 1 and VACV mCherry inh 14µM*.
C=CCn1c(SCC(=O)c2ccc(O)c(O)c2)nnc1-c1cccc(C)c1 was read as FMDV antiviral 0%, HCV inhibitor inconclusive, Vaccinia Venus -8%, HCMV inh -17 and VACV mCherry inh -17%.
`Cc1cccc(NC(=O)NC(C)C(c2cccs2)N2CCOCC2)c1` (stereo not drawn) gave FMDV antiviral -21%, HCV inhibitor 6%, Vaccinia Venus 1%, FBPA Giardia inh -5%, HCMV inh -67* and VACV mCherry inh -15%.
O=C(c1ccco1)n1nc(-c2ccccc2)nc1NCc1ccc(F)cc1 was read as FMDV antiviral 16%, Vaccinia Venus -8%, HCMV inh 6 and VACV mCherry inh -11%.
`Oc1ccc(OCc2ccccc2)cc1` gave FBPA Giardia inh -2%[21.7 µM].
`C[C@H]1CN([C@@H](C)CO)C(=O)CCCn2cc(nn2)CO[C@@H]1CN(C)S(=O)(=O)c1ccccc1F` gave HCMV inh 2.
For CSc1nc(N)nc2c1ncn2CC(=O)N1CCN(Cc2c(C)cc(C)cc2C)CC1 the results were FMDV antiviral inconclusive, HCV inhibitor 1.4µM*, Vaccinia Venus -21%, HCMV inh -30 and VACV mCherry inh inactive.
C#CCN(C[C@@H]1[C@@H](OC(=O)NC2CCCC2)[C@@H](OC(=O)NC2CCCC2)Cn2c(=O)ccc(=O)n21)S(=O)(=O)c1ccc(C)cc1 was read as FMDV antiviral inconclusive, Vaccinia Venus 7.9µM*, HCMV inh -101* and VACV mCherry inh inconclusive.
Screening O=C(CCn1c2c(c3ccccc31)CCCC2)NNC(=O)c1ccc(Cl)c([N+](=O)[O-])c1 returned FMDV antiviral 3%, HCV inhibitor 10µM*, Vaccinia Venus -2%, FBPA Giardia inh 6%, HCMV inh -29 and VACV mCherry inh -13%.
For COc1ccccc1NC(=O)c1cc(-c2cc(OC)c(OC)c(OC)c2)nc2ccccc12 the results were FMDV antiviral -22%, HCV inhibitor inconclusive, Vaccinia Venus 6%, FBPA Giardia inh 2%, HCMV inh -6 and VACV mCherry inh -16%.
`COCCCNC(=O)c1ccc([N+](=O)[O-])cc1` gave FMDV antiviral 9%, HCV inhibitor 5%, Vaccinia Venus -16%, FBPA Giardia inh 3%, HCMV inh 0 and VACV mCherry inh inactive.
